Hit rate of the full screen: of about 360,000 compounds, about 1,100 (0.31%) were called active. Many of the other results were omitted from the sample, so actives are more common in it than they were. Unmarked numbers belong to inactive results. Cut-off read from the data, not from the text of the source: active = activity change below about -80%; inconclusive = mostly about -51% to -80%; inactive = weaker than that.
Target: RAC-alpha serine/threonine-protein kinase (Homo sapiens) (UniProt P31749)
Assay: HTS Assay for Inhibitors of Akt Phophorylation: Primary Screen
Details: Neuro2A IGF-stimulated pAkt S473 HTRF, 20 min; at 50 µM, active compounds read low
Description: The serine/threonine protein kinase Akt (protein kinase B) regulates various cellular processes, including cell survival, growth, proliferation, migration and differentiation. It has been well established that Akt is activated through two essential steps involving membrane translocation and phosphorylation. Cytosolic Akt is recruited to the plasma membrane via the interaction between the PH domain and membrane PIP3 produced by phosphoinositide-3 kinase (PI3K) upon growth factor receptor stimulation. The membrane-Akt interaction results in conformational changes of Akt, enabling its activation through phosphorylation at T308 in the kinase domain and at S473 in the C-terminal hydrophobic motif by PDK1 and mTOR-rictor complex (mTORC2), respectively. […] These findings indicate that S473 phosphorylation, as an important modulator of Akt activation, may be a valuable drug target for cell growth, survival, proliferation and differentiation. These inhibitors also may have significant therapeutic potential with fewer side effects, especially for the conditions involving hyperactive Akt signaling, such as cancer and Alzheimer's disease.
To this end, a miniaturized assay was developed to be screened against the Molecular Libraries Small Molecule Repository (MLSMR).
NIH Chemical Genomics Center [NCGC]
NIH Molecular Libraries Probe Centers Network [MLPCN]
Assay Submitter (PI): Hee-Yong Kim, National Institute on Alcohol Abuse and Alcoholism
3 uL of Neuro2A cell suspension in DMEM containing 0.5% FBS and […] antibiotics mix was plated in a white solid bottom tissue culture-treated 1536-well plate (Greiner Bio-One, Monroe, NC) at 4,500 cells per well and incubated overnight at 37 deg C. 23 nL/well of compound solutions in DMSO was added with Pintool transfer (Kalypsis, San Diego, CA) at single […] final concentration. Then, the cells were stimulated with 1.5 uL of IGF (6 nM final concentration) and incubated at 37 deg C for 20 min. The reaction was terminated by the addition of 1.5 uL blocking reagent mixed with lysis buffer (1:25 correspondingly) provided with HTRF(R) Phospho Akt (Ser473) kit (Cisbio US, Bedford, MA), with following incubation for 50 min at ambient temperature. The detection HTRF conjugates from the kit were prepared according to the protocol, pre-mixed 1:1 prior to dispensing, and 2 uL/well was added with BioRAPTR FRD dispenser (Beckman Coulter). The assay plates were incubated for 24 hours at ambient temperature, and the HTRF fluorescence was measured using Envision plate reader (PerkinElmer) with excitation at 330nm, emission at 615nm (Eu(3)-Cryptate donor signal) and 665nm (d2 acceptor signal). The ratio of […] was calculated for each well.
% is set by controls: 0 for no effect and ±100 for the full control effect.

Compound | activity change
COC(=O)[C@@]12C[C@@H](CC(=O)N3CCCCC3)C(=O)N(Cc3ccc4c(c3)OCO4)C1=CCC(C)(C)C2 | inactive
CCCCCNC(=O)C(c1ccc(OC)cc1)n1c(=O)c(-c2ccccc2)nc2ccccc21 (stereo not given) | inactive
O=C(COC(=O)Cc1ccc(Cl)cc1Cl)NCc1ccco1 | inactive
CC(=O)Nc1ccc(S(=O)(=O)N(C)CC(=O)NCCC2=CCCCC2)cc1 | inactive
FC(F)(F)c1cc(-c2cccs2)nc(NCc2ccco2)n1 | -2.47%
Cc1ccc2c(c1)N(C(=O)CCC(=O)NCc1cccnc1)CCO2 | inactive
C=CCNc1nnc(SCC(=O)N2CCCCC2)c2ccccc12 | 4.07%
COC(=O)[C@]12CCCCC=C1N(Cc1ccc(Cl)cc1Cl)C(=O)[C@H](CC(=O)NCc1cccc3ccccc13)C2 | inactive
CC1(C(=O)NS(=O)(=O)c2cccc(F)c2)CCN1C(=O)Cc1cc(F)ccc1F (stereo not given) | inactive
Cc1cccc2nc(CNc3ccc(F)cc3)cn12 | -128% (active)
CCCc1cc(=O)[nH]c(SCC(=O)Nc2sc3c(c2C#N)CCCC3)n1 | inactive
COC(=O)c1c(NC(=O)CCN2CCOCC2)sc2c1CCCC2 | inactive
CC(=O)C[C@@H]1OC[C@H](C)N1S(=O)(=O)c1ccc(C)cc1 | inactive
Cc1cc(=O)n2nc(N3CCC(C(=O)Nc4c(F)c(F)c(F)c(F)c4F)CC3)sc2n1 | inactive
CCN(C(=O)COC(=O)c1cc(NS(=O)(=O)c2ccc(Cl)c([N+](=O)[O-])c2)ccc1O)C1CCCCC1 | inactive
C=CCNC(=O)CC12CC3CC(C1)CC(CC(=O)NCC=C)(C3)C2 | inactive
Cc1ccc(F)cc1NC(=O)CSCc1c(C)noc1C | inactive
CC(C)(C)n1nc2c(c1NC(=O)c1ccc(S(=O)(=O)N3CCCC3)cc1)CS(=O)C2 (stereo not given) | inactive
O=C(COC(=O)c1cc([N+](=O)[O-])ccc1NCc1ccccc1)NC1CCCCC1 | inactive
COCCN1C(=O)C(=O)/C(=C(/O)c2ccc(S(=O)(=O)N3CCOCC3)cc2)C1c1ccc(O)c(OC)c1 (stereo not given) | inactive
CCn1cc(C(=O)NC2CCCCCC2)c(=O)c2cc(S(=O)(=O)N3CCCCC3)ccc21 | inactive
CC(C)OC(=O)CC(=O)CC(O)c1cccc([N+](=O)[O-])c1 (stereo not given) | inactive
FC(F)(F)c1cc(-c2ccco2)nc(NCc2ccc(Cl)cc2)n1 | -102% (active)
COc1nc(Oc2ccc(=O)n(C)n2)nc(N(C)C)n1 | 6.07%
CCOC(=O)c1cc2cc(C)ccc2[nH]1 | inactive

Compound | activity change
CCc1nc2sc3c(Cl)ncnc3c2c2c1CCCC2 | inactive
Nc1nnc(SCn2nnc3ccccc3c2=O)s1 | inactive
O=C(Cc1cccs1)Nc1ccc([N+](=O)[O-])cc1 | inactive
Cc1ccc(F)cc1NC(=O)Cc1nn(C)c(=O)c2ccccc12 | -106% (active)
N#Cc1c(NC(=O)CSc2nc3ccccc3c(=O)n2Cc2ccco2)sc2c1CCCC2 | -91.1% (active)
Cc1nc2c(c(C)nn2-c2ccccc2)c(C)c1C | inactive
N#Cc1ccc(C(C(=O)NCc2ccccc2)n2c(=O)c(-c3ccco3)nc3ccccc32)cc1 (stereo not given) | inactive
O=C(C[C@H]1CC[C@H]2[C@@H](COC[C@H](O)CN2C(=O)c2ccccn2)O1)N1CCN(c2ccccc2)CC1 | inactive
COc1nc(OC)nc(N(C)CCO)n1 | -113% (active)
CN(C(=O)C1CCN(c2ncnc3c2nc2n3CCCCC2)CC1)C1CCCCC1 | inactive
Cc1cccc(C(=O)OC(C)CN2CCN(C)CC2)c1 (stereo not given) | inactive
CC(C)(C)NC(=O)C(c1ccncc1)N(C(=O)CNC(=O)c1ccco1)c1ccc2c(c1)OCO2 (stereo not given) | -97.2% (active)
O=C(COC(=O)CCC(=O)c1cccs1)NCc1ccco1 | -115% (active)
Cc1cccc(NC(=O)CSc2nc3c(c(=O)[nH]2)CCCC3)c1C | inactive
CCN(CC)CCCN=C(N)N | inactive
O=C1C=C(c2ccc(Cl)cc2)C(=O)N1Nc1ccccc1 | -112% (active)
CCc1c(Nc2ccccc2C)nc(N)[nH]c1=O | inactive
Cc1ccc(S(=O)(=O)N2CC3C(=O)C[C@@H](c4ccccc4Cl)N(S(=O)(=O)c4ccc(C)cc4)C3CC2c2ccccc2)cc1 (stereo not given in full) | inactive
CCOC(=O)[C@]12CCCC=C1N(CCC1=CCCCC1)C(=O)[C@H](CC(=O)N1CCSCC1)C2 | inactive
CCOC(=O)c1c(NC(=O)CCCN2CCOCC2)sc2c1CC(C)(C)OC2 | inactive
Cc1ccccc1NC(=O)c1ccccc1 | -122% (active)
Cc1ccc(OCc2nc(C#N)c(N3CCCC3)o2)cc1 | -113% (active)
C=C1C(=O)OC2C1CCC(C)=CCCC1(C)OC21 (stereo not given) | inactive
Cc1cccc(OCc2nnc(SCn3nnc4ccccc4c3=O)o2)c1 | -101% (active)
Cn1cnc(S(=O)(=O)N2C[C@@H](O)COC[C@@H]3O[C@H](CC(=O)NC4CCC4)CC[C@H]32)c1 | inactive
